The whole screen tested about 310,000 compounds, of which about 14,000 (4.5%) showed an effect of 50% or more. The effect is printed as a negative number. The sample holds strong results, similar compounds and a random draw of the others, so the mix is not that of the screen.
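Also: peak tail current of the secondary pulse compared with the same well before compound.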

The target of this test is human ether-à-go-go-related gene (hERG) potassium channel (human, UniProt Q12809). The test is described as follows: primary screen, population patch clamp on CHO cells stably expressing hERG; higher = less effect of the substance.
Sequence of human ether-à-go-go-related gene (hERG) potassium channel (Q12809 whole entry, looked up): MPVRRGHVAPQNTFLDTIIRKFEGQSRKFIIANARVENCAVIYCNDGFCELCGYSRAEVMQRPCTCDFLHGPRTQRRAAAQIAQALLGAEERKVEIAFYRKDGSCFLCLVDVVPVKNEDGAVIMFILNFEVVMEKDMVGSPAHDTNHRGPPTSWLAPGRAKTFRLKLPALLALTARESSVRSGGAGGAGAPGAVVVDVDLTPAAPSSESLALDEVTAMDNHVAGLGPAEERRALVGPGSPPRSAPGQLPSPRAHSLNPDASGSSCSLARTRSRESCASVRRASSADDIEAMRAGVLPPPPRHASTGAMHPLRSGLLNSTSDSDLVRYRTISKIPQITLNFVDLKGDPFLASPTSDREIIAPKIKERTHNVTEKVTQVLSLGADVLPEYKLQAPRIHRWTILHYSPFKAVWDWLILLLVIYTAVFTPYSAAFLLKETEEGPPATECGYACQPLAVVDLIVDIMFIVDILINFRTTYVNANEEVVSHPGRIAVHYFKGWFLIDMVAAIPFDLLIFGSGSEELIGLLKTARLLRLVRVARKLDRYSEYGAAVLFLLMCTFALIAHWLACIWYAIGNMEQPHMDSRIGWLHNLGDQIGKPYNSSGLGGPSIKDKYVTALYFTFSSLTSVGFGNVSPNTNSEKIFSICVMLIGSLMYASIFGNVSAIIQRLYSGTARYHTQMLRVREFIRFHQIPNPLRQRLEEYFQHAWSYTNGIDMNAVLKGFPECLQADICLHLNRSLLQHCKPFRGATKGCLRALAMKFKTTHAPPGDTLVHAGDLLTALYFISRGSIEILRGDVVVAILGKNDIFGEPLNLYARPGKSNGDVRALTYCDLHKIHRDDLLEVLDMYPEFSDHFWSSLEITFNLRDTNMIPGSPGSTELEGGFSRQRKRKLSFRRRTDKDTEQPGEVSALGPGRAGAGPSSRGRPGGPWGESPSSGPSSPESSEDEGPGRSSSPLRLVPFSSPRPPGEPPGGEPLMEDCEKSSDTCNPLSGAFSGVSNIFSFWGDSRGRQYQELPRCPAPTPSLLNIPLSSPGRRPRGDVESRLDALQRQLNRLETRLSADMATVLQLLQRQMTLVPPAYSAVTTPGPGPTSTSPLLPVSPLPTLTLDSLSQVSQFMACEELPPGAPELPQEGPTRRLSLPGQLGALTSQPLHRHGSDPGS
As to `CN(Cc1cnccn1)C(=O)C1CCC(=O)N(CCc2ccccc2)C1` (stereo not shown), the “hERG current change (%, negative = inhibition) at 10uM” value turned out to be 19.7%.

Consider `CCOC(=O)C1=C(c2ccccc2)NC(=S)NC1c1ccc(Cl)cc1` (stereo not shown), for which the “hERG current change (%, negative = inhibition) at 10uM” value was 0.162%. The same measure for `O=C(c1ccc(F)cc1)C1CCN(C(=S)Nc2ccccc2)CC1`: -28.8%; for `COc1ccc(NC(=O)CSc2nnc(-c3cccs3)n2N)c(OC)c1`: 0.565%; for `CCSc1nnc2c(n1)OC1(CCCC1)Nc1ccccc1-2`: 2.61%. As for `COc1ccc2nc(SCC(N)=O)[nH]c2c1`, the figure is -2.83%.

Regarding `OCCC1CN(Cc2cccc3nccnc23)CCN1Cc1ccc(F)c(F)c1` (stereo not shown), the “hERG current change (%, negative = inhibition) at 10uM” value is -56.4%.

Take `CCc1cc(=O)oc2c(C)c(OCC(=O)N3CC[C@@]4(O)CCCC[C@H]4C3)ccc12`: the “hERG current change (%, negative = inhibition) at 10uM” value is -14.6%.

As for `COC(=O)C(C)n1cnc2c(nnn2-c2cccc(Cl)c2)c1=O` (stereo not shown), the “hERG current change (%, negative = inhibition) at 10uM” value is recorded as -13.4%. The same measure for `Cn1c(N)c(C(=O)COC(=O)c2ccc(Cl)c(S(=O)(=O)N3CCCC3)c2)c(=O)n(C)c1=O`: -43.9%; for `CN(Cc1cnccn1)Cc1c(C(=O)N2CCc3ccccc3C2)nc2ccc(Cl)cn12`: -23.4%. As for `CCCS(=O)(=O)N1CCCC(C(=O)NC(C)c2ccc3c(c2)OCCO3)C1` (stereo not shown), the figure is 9.55%; as for `O=C(Nc1cccc(S(=O)(=O)Nc2ccc(Cl)cc2)c1)c1ccc(Cl)nc1`, 19.8%. As for `CCCCNC(=S)N(C)/N=C/c1ccc(OCC(=O)Nc2ccc(OC)cc2)c(OC)c1`, the figure is -4.23%; as for `CCOC(=O)N1CCN(C(=O)COc2cccc3c2CCN(CC)C3=O)CC1`, 6.35%; as for `Cc1ccc(CNC(=O)C2CCN(C(=O)Nc3ccccc3)CC2)cc1`, -16.3%.

`Cc1cccc(NC(=O)c2cc3c(=O)n4ccccc4nc3s2)c1`: the “hERG current change (%, negative = inhibition) at 10uM” value was 10.8%. Consider `O=C(CCCN1C(=O)C2CCCCN2C1=O)N1CCN(c2ccc([N+](=O)[O-])cc2)CC1` (stereo not shown), for which the “hERG current change (%, negative = inhibition) at 10uM” value is given as -74.7%.

`CC(C)(C)NCc1cc(Br)ccc1OC1CCCC1.Cl`: the “hERG current change (%, negative = inhibition) at 10uM” value is reported as -53.8%.

For the compound `O=C(CCN1C(=O)C2C3CCC(C3)C2C1=O)OCC(=O)c1ccc(Cl)cc1` (stereo not shown), the “hERG current change (%, negative = inhibition) at 10uM” value is listed as -53.2%.

As to `Cn1cc(CN2CCC(n3nccc3NC(=O)c3ccccc3Cl)CC2)cn1`, the “hERG current change (%, negative = inhibition) at 10uM” value is given as -32.9%.

Take `CN(Cc1nc2ccc(F)cc2[nH]1)Cc1c(C(=O)N(C)C)nc2ccc(Cl)cn12`: the “hERG current change (%, negative = inhibition) at 10uM” value is listed as -43.3%.

For `Cc1ccc(-c2nc(CN3CCCCC3CCN3CCCC3=O)c(C)o2)o1` (stereo not shown), the “hERG current change (%, negative = inhibition) at 10uM” value is listed as -51.5%. As for `CN(C)CCCN(C(=O)c1ccc(S(=O)(=O)N2CCOCC2)cc1)c1nc2ccc(F)cc2s1.Cl`, the figure is -58.7%; as for `Cc1cc(NC(=O)c2cccnc2)ccc1NC(=O)c1cc2ccccc2o1`, 11.1%. As for `CCN(CC)CCC(c1cc(OC)c(OC)c(OC)c1)c1c(OC)cc(OC)c2c(C)cc(=O)oc12` (stereo not shown), the “hERG current change (%, negative = inhibition) at 10uM” value is given as -48.5%.

As for `CCOC(=O)CN(C(=O)CSc1nnc(C)n1-c1ccccc1)c1ccccc1`, the “hERG current change (%, negative = inhibition) at 10uM” value stood at 6.79%. Consider `CCOC(=O)C(CCCCOc1ccc([N+](=O)[O-])cc1)C(=O)OCC`, for which the “hERG current change (%, negative = inhibition) at 10uM” value is on record as -54.8%. As for `CCCn1c(=O)c2c(nc(Br)n2CCC)n(C)c1=O`, the figure is -1.31%; as for `CCCCn1c(N)nc2ccccc21.Cl`, -8.47%; as for `CCn1cc(C(=O)NC2CCCCCC2)c(=O)c2cc(S(=O)(=O)N3CCCCC3)ccc21`, 8.24%.

Consider `Cc1cc(C)nc(/N=C(\N)Nc2cc([N+](=O)[O-])ccc2C)n1`, for which the “hERG current change (%, negative = inhibition) at 10uM” value was -49%. As for `COc1ccc(-n2ncc3c2CC(C)(C)CC3NC(=O)c2cnc(C)cn2)cc1` (stereo not shown), the figure is -4.41%. As for `CCN[C@H]1CN(CCCOC)S(=O)(=O)c2sc(S(N)(=O)=O)cc21`, the figure is 2.51%. `O=C(/C=C/c1cn(CC(O)CN2CCOCC2)c2ccccc12)c1cccs1` (stereo not shown): the “hERG current change (%, negative = inhibition) at 10uM” value was -21.8%.

In the case of `COc1ccc(-c2cc(C(=O)N3CCN(c4ccccc4)CC3)c3ccccc3n2)cc1`, the “hERG current change (%, negative = inhibition) at 10uM” value came out at 5.37%.

In the case of `O=C(CSc1nnc(-c2ccc(F)cc2)o1)Nc1ccc(S(=O)(=O)N2CCCC2)cc1`, the “hERG current change (%, negative = inhibition) at 10uM” value was determined as -2.73%. The same measure for `COc1ccc(/C(C)=N/NC(=O)c2cc(-c3cccnc3)nc3ccccc23)cc1`: 10.6%; for `COc1ccc(CN2C(=O)c3cccnc3C2=O)cc1S(=O)(=O)N1CCCC(C)C1` (stereo not shown): -0.978%; for `CCOC(=O)c1nc(C)n(-c2cc(OC)c(Cl)cc2Cl)n1`: 5.95%. As for `CCCCCCCNC(=O)C1(CC2CC(c3ccc(Cl)cc3)=NO2)CCN(C(=O)C2CCCC2)CC1` (stereo not shown), the figure is -55.8%.

`Cc1nn(C(C)C(=O)NCCN2CCCC2)c(=O)c2c1sc1ccccc12` (stereo not shown): the “hERG current change (%, negative = inhibition) at 10uM” value was 1.56%. For the compound `CC(=O)Nc1ccccc1C(F)(F)F`, the “hERG current change (%, negative = inhibition) at 10uM” value is given as 21.2%.

Values taken from article PMC4336329 (PLoS ONE, 2015).
